In the supplement of paper PMC11732987, “Enantioselective OTUD7B fragment discovery through chemoproteomics screening and high-throughput optimisation” (Communications Chemistry, 2025):

How the values were obtained:
Experiment in all cases: log2 ratio of Biotin-Ahx-Ub-VS probe labelling (fragment/DMSO); higher = less target engagement (more negative = stronger competition), active = hit call of the paper (q ≤ 0.05, log2 ratio ≤ -1)
Conditions in all cases: compound concentration: 200 uM; treatment time: 3 h
USP34 = USP34 (UniProt Q70CQ2)
In short: (§1)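 Average log2 ratios of fragment over vehicle were obtained by unpaired t-test from global-median-normalised Spectronaut label-free quantities. Proteins with ≥2 unique peptides were included. HEK293T lysate (495 µg per sample) was treated in triplicate with fragment at 200 µM or vehicle for 3 h, then with Biotin-Ahx-Ub-VS at 0.5 µM final for 1 h, and labelled DUBs were NeutrAvidin-enriched and run by diaPASEF LC-MS/MS.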

USP36 = target: T1, USP36 (UniProt Q9P275)
T1 sequence (whole entry): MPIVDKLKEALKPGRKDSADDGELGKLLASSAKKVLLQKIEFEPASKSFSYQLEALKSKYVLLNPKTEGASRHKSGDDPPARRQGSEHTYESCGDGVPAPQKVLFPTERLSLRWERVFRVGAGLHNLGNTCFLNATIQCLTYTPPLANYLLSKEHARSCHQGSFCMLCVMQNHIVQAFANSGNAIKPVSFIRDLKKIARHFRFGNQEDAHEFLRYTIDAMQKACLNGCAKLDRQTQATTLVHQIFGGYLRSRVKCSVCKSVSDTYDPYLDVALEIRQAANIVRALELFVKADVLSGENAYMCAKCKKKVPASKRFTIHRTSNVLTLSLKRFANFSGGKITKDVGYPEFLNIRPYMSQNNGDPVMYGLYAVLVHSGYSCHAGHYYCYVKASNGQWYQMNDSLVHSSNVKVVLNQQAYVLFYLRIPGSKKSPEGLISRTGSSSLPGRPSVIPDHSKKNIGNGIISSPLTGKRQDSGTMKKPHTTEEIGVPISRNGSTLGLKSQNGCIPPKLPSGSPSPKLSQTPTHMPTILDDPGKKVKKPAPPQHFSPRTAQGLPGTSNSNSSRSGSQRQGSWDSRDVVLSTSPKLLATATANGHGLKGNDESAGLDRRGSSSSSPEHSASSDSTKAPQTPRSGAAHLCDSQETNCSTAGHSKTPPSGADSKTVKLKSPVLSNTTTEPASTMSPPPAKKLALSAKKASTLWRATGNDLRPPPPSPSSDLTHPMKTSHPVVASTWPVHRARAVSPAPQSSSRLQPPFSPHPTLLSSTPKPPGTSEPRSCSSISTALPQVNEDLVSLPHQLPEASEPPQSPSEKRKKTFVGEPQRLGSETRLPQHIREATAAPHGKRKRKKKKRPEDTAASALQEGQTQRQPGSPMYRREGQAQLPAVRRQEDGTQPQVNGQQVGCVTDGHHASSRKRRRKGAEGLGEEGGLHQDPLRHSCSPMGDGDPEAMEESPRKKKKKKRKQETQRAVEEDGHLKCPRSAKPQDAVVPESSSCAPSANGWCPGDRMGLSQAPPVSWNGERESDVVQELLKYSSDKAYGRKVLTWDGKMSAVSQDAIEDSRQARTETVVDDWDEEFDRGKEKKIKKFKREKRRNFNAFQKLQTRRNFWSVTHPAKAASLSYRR
In short: as §1

USP38 = target: T2, USP38 (UniProt Q8NB14)
T2 sequence (whole entry): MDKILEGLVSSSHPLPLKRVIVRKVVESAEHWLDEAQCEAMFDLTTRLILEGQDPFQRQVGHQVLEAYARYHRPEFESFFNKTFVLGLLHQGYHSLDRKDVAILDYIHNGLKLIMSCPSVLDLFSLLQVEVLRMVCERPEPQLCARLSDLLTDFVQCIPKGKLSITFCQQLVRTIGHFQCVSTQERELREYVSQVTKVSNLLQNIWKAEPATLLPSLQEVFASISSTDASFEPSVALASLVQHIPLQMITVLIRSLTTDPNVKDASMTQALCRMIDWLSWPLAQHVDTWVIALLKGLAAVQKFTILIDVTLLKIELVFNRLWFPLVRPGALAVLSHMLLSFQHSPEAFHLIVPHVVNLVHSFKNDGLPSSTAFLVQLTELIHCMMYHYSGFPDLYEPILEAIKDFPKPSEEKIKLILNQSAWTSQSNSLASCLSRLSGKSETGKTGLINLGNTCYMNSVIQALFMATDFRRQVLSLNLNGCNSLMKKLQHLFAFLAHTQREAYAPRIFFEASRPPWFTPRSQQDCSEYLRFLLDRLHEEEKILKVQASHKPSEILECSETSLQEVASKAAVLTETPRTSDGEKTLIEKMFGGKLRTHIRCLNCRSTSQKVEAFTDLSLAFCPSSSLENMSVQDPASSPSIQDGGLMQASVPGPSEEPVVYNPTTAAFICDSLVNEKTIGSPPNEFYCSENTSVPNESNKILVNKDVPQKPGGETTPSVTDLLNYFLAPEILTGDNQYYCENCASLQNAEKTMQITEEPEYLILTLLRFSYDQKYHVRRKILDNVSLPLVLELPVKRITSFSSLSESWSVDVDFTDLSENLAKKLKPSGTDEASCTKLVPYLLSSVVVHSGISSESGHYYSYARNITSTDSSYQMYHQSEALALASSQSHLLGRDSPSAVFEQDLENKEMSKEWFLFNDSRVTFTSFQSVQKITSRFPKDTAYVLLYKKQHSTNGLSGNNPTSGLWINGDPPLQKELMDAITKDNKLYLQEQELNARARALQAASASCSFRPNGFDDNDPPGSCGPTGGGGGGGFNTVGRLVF
In short: as §1

USP39 = target: T3, USP39 (UniProt Q53GS9)
T3 sequence (whole entry): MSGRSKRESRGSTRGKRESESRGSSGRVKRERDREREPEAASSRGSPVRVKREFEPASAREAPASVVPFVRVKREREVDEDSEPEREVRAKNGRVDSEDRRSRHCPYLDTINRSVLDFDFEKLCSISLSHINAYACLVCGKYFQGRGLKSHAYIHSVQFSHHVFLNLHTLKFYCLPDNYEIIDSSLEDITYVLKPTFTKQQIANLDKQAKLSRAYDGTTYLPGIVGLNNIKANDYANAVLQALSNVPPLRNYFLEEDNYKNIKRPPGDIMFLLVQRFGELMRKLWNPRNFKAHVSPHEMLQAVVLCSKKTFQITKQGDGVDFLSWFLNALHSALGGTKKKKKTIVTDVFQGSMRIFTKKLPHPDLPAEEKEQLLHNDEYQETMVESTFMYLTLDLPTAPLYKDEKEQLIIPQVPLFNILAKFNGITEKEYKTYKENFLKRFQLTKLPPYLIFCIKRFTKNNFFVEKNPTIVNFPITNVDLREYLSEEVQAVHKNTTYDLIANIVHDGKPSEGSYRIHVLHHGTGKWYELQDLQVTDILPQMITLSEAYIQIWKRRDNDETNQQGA
In short: as §1

USP4 = target: T4, USP4 (UniProt Q13107)
T4 sequence (whole entry): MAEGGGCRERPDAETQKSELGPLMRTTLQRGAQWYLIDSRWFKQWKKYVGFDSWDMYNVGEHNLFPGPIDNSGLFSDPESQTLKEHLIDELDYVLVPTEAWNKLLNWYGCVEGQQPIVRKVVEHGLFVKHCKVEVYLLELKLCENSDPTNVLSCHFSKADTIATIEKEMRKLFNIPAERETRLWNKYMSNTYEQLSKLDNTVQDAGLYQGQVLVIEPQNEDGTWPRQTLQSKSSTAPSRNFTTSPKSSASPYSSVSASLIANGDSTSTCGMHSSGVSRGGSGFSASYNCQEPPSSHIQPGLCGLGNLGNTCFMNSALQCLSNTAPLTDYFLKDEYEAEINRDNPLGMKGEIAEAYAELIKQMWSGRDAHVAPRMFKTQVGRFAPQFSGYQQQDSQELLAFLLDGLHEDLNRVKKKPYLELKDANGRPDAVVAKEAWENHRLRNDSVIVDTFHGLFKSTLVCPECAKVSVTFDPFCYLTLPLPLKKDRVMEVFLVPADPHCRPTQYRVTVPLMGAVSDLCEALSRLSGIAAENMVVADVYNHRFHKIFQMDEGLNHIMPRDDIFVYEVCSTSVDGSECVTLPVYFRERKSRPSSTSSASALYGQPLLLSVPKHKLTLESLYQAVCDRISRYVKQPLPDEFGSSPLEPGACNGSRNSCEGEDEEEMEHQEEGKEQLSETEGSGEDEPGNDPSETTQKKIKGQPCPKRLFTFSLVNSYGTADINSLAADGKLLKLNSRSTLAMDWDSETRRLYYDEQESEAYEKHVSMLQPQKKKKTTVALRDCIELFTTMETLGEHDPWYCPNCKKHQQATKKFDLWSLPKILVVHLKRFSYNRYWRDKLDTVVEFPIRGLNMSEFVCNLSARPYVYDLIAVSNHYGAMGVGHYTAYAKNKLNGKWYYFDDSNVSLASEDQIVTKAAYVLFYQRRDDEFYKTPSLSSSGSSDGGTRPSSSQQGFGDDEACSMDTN
In short: as §1

Measured: log2 ratio of Biotin-Ahx-Ub-VS probe labelling

USP34, sequence (Q70CQ2 whole entry, the tested form may be a part): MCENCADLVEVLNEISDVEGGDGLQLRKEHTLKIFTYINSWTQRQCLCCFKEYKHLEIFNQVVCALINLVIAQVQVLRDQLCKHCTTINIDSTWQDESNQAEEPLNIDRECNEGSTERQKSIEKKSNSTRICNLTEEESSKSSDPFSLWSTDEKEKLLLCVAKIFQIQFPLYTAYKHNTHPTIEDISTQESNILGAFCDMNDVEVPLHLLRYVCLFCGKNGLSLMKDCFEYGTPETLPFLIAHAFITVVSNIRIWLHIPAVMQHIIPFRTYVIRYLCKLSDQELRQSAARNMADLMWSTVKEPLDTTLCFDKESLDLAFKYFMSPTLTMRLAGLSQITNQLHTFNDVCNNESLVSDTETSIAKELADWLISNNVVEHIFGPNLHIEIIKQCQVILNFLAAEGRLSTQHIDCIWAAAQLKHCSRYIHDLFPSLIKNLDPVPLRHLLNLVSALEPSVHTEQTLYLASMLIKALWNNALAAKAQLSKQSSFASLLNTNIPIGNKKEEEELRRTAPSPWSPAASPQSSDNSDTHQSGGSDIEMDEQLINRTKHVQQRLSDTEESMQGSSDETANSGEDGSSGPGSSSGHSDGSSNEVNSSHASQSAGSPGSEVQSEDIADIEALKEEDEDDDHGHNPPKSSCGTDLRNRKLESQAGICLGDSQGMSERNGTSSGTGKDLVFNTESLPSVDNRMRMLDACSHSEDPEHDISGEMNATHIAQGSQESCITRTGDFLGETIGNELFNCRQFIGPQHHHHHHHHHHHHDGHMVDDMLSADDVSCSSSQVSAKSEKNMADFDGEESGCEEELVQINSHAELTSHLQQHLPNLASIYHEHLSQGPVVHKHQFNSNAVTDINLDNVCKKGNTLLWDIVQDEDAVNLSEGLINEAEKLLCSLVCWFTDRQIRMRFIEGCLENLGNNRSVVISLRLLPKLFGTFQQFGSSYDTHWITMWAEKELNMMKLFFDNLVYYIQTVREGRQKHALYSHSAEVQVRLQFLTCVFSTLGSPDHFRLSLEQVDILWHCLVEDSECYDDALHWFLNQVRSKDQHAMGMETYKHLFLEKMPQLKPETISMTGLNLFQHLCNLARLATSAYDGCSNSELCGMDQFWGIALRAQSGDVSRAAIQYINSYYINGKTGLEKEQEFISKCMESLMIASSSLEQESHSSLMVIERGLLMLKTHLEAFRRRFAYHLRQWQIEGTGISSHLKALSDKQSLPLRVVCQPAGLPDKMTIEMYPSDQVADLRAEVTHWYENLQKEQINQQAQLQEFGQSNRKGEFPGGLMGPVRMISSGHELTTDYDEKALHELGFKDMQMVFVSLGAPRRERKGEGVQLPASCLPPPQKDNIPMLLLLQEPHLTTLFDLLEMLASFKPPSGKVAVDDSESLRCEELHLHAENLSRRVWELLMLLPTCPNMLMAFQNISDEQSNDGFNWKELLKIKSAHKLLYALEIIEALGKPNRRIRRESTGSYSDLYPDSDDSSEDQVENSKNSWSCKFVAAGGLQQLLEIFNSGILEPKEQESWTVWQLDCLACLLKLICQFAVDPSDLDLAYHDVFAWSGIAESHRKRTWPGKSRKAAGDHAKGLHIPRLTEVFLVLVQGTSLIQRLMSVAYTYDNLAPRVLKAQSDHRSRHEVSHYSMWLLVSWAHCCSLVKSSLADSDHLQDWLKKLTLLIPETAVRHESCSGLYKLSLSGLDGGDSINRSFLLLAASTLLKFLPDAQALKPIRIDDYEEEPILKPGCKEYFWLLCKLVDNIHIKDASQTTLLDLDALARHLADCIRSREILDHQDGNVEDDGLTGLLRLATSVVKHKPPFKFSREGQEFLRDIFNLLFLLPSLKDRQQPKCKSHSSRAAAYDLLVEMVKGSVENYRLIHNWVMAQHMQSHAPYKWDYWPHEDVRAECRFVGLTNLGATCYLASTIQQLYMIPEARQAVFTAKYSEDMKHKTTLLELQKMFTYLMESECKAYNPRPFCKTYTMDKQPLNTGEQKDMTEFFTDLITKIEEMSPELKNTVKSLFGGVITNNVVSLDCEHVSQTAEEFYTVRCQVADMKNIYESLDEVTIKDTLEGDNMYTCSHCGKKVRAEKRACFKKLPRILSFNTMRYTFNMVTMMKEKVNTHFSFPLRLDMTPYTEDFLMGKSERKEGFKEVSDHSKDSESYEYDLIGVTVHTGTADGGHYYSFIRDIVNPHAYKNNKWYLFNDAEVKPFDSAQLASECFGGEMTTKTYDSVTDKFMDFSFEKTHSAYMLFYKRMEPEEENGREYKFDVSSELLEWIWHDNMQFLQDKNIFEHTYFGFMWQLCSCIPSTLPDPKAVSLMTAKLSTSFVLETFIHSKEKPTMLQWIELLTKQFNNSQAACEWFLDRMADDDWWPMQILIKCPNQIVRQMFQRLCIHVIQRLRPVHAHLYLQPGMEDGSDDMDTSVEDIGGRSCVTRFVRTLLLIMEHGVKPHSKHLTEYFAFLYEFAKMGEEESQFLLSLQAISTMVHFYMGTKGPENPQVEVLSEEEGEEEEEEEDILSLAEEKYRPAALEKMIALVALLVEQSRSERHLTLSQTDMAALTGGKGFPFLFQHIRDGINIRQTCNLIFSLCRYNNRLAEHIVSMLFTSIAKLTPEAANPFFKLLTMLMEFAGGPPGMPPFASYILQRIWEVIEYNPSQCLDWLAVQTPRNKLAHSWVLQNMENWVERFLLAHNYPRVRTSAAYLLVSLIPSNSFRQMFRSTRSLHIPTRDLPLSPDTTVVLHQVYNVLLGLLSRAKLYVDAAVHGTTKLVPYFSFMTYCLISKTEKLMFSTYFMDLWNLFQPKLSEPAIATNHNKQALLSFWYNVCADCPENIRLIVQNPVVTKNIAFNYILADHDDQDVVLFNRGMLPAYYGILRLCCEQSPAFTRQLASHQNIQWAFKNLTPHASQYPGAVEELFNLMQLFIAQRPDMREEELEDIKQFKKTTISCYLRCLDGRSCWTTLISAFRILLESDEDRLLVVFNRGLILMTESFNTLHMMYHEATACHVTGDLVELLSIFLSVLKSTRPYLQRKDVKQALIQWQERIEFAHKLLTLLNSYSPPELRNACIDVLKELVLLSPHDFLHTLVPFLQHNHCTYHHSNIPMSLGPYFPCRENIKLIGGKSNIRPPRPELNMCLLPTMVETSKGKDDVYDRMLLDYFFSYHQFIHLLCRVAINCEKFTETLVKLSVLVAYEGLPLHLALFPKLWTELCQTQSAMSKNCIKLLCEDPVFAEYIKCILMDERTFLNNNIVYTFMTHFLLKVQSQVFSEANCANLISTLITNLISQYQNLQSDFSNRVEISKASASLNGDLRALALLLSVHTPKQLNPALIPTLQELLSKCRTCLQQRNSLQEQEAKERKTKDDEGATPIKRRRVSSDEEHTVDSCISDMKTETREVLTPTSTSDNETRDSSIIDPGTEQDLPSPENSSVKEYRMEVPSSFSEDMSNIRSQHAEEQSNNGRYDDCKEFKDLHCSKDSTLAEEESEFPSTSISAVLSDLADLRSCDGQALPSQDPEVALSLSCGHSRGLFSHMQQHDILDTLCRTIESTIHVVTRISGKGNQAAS

Cc1noc(N2CCN(C(=O)CCl)CC2)n1.Cl
inactive: USP34 0.028 | USP36 -0.0365 | USP38 -0.0491 | USP39 0.251 | USP4 0.0534
